# Screens (PubChem BioAssay)
# In the library only some 2.8% were active in any assay of this set; here they are far more common.
# SENP8 block-1 – SENP8 protease inhibitors, primary screen, biochemical, luminescence. Sentrin-specific protease 8 (Homo sapiens), Q96LD8. purified SENP8, Z-RLRGG-aminoluciferin cleavage. inhibition, % at 10 µM. hit rate 1.2% among 330,000. AID 2540, 2010; in the data active = inhibition above about 50%
# Target sequence (Q96LD8 whole entry, looked up): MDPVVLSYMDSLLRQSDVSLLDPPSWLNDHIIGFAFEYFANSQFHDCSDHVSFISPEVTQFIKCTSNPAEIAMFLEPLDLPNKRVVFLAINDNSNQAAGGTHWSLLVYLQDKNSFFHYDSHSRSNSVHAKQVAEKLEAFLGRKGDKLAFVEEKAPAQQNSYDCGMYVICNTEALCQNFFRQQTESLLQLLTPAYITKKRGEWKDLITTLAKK
# HSP90 refold inh – HSP90 inhibitors, primary screen, cell lysate, luminescence; AID 1789, 2009; inhibition, % at 5.6 µM; Rabbit reticulocyte lysate, luciferase refolding luminescence, 3 h; Heat shock protein HSP 90 (rabbit reticulocyte lysate; luciferase refolding); hit rate 0.91% among 290,000;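 active = inhibition above the screen-wide mean plus 3 SD, computed separately per campaign, cut at about 16% in these data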;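 also: 0% = DMSO wells and 100% = 60 µM geldanamycin wells; inhibitors lower the luminescence because luciferase stays unfolded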
# SENP7 block – SENP7 protease inhibitors, primary screen, biochemical, luminescence, uHTS; recombinant SENP7, Z-RLRGG-aminoluciferin luminescence, 40 min; inhibition, % at 5 µM; hit rate 1.5% among 330,000; AID 434973, 2010;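 active = inhibition above about 50% at the single test dose, limit read from the data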;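 also: plate controls were DMSO with enzyme for no effect and no enzyme buffer wells for full effect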
# SENP8 block-2 – human SENP8 protease inhibitors, primary screen, biochemical, fluorescence, Nedd8 protein substrate, uHTS; hit rate 0.64% among 360,000; recombinant SENP8; Sentrin-specific protease 8 (Homo sapiens), Q96LD8; inhibition, % at 20 µM; AID 602440, 2012; in the data active = inhibition mostly above about 40%, no sharp cut-off; inactive = mostly below about 27%
# SENP6 block – SENP6 protease inhibitors, primary screen, biochemical, luminescence, uHTS; Sentrin-specific protease 6 (Homo sapiens), Q9GZR1; Recombinant SENP6 catalytic domain, aminoluciferin luminescence; inhibition, % at 10 µM; hit rate 1.8% among 330,000;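 active = inhibition above about 50% at the single tested dose, limit read from the data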;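 also: plate controls were DMSO wells with enzyme for no effect and DMSO wells lacking enzyme for full effect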
# SENP8 confirm – SENP8 protease inhibitors, retest, confirmation, biochemical, luminescence, single concentration. Recombinant SENP8, Z-RLRGG-aminoluciferin luminescence, 60 min. inhibition, % at 12.5 µM. hit rate 40% among 6,200. AID 488912, 2010. shares compounds with SENP7 block;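 active = mean inhibition across replicates above about 50%, limit read from the data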
# SENP6 conf – SENP6 protease inhibitors, confirmation, biochemical, luminescence, single concentration. shares compounds with SENP7 block. recombinant SENP6, Z-RLRGG-aminoluciferin luminescence. inhibition, % at 12.5 µM. hit rate 58% among 6,200. AID 488915, 2010
# SENP7 confirm – SENP7 protease inhibitors, retest, confirmation, biochemical, luminescence, single concentration. inhibition, % at 12.5 µM. hit rate 69% among 6,200. shares compounds with SENP7 block. recombinant SENP7, Z-RLRGG-aminoluciferin luminescence, 40 min
# Casp3 SENP sel – caspase-3 protease inhibitors, confirmation, selectivity assay for SENP inhibitor project, biochemical, single concentration | shares compounds with SENP7 block | purified caspase-3, Z-DEVD-aminoluciferin luminescence, 60 min | inhibition, % at 12.5 µM | hit rate 60% among 6,200 | AID 488918, 2010;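 active = mean inhibition above about 50%, limit read from the data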;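 also: plate controls were enzyme with DMSO for no effect and wells without caspase-3 for full effect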
# Target sequence (P42574 28-227 limits assumed): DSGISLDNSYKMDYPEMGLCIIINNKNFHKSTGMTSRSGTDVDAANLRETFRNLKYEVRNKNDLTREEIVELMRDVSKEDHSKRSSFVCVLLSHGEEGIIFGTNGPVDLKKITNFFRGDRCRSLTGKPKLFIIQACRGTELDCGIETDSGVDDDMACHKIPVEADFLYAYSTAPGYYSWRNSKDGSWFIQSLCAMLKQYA
# SENP luc ctr – luminescence interference (SENP counter-screen); Pre-incubated SENP8/Z-RLRGG-aminoluciferin, luciferase luminescence interference; hit rate 39% among 6,200; inhibition, % at 12.5 µM; AID 488919; shares compounds with SENP7 block;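 active = mean inhibition above about 50% when retested at one dose, limit read from the data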;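 also: plate controls were DMSO wells with completed reaction for no effect and substrate without enzyme for full effect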
# Active calls of the source: *; nt = not tested or not shown.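 The calls were made as follows, unless noted: active = mean inhibition above about 50% in the one-dose retest (limit read from the data); inactive = the rest.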
SMILES,SENP8 block-1,HSP90 refold inh,SENP7 block,SENP8 block-2,SENP6 block,SENP8 confirm,SENP6 conf,SENP7 confirm,Casp3 SENP sel,SENP luc ctr
COc1ccc2[nH]c3c(=O)n(Cc4ccc(C(=O)N5CCCC5)cc4)c(=S)[nH]c3c2c1,46.6,0.5,21.5,-245.8,66.1*,11.1,24.4,17.4,17.2,4.3
Cc1oc2c(C)c3oc(=O)c(CCC(=O)NCCCN4CCCC4=O)c(C)c3cc2c1C,5.7,-2.2,4.5,-4.8,-2.8,nt,nt,nt,nt,nt
Cc1cc(C)nc(N/N=C/C2=C(N3CCOCC3)C(=C\c3ccc(Cl)cc3)/CC2)n1,2.6,1.8,5.2,-311.1,10.6,nt,nt,nt,nt,nt
COc1c(Cl)c(=O)oc2ccc(Cl)cc12,nt,nt,nt,-94.4,nt,nt,nt,nt,nt,nt
CC(c1ccccc1)N1C(=O)c2ccc(C(=O)Nc3ccccc3C(=O)O)cc2C1=O (stereo unspecified),68.5*,-7.9,21.4,6.4,69.9*,75.7*,70.6*,84.6*,41.1,76.9*
O=C(N=C1N=C2C=CC=CN2Cc2ccccc21)c1ccc(S(=O)(=O)N2CCCC2)cc1,5.9,-1.4,41.9,6.6,50.0,nt,nt,nt,nt,nt
CC1CC(C)(C)Nc2ccc(OC(=O)c3ccco3)cc21 (stereo unspecified),-4.2,5.8,-5.1,21.6,-12.7,nt,nt,nt,nt,nt
CCOC(=O)N1CCN(CC(=O)Nc2ccc(C)cc2)CC1,-1.9,-1.7,-0.9,0.6,-25.5,nt,nt,nt,nt,nt
COc1ccc(-c2nnc(SCC(=O)c3cccs3)o2)cc1,27.2,-1.9,56.0*,14.7,24.1,15.7,36.0,83.0*,54.9*,10.4
Cc1cc2ccccc2n1CCNC(=O)C1CC1,6.0,-2.6,2.9,-30.8,-7.9,nt,nt,nt,nt,nt
c1csc(-c2nc(-c3ccc(-c4ccon4)s3)no2)c1,43.9,-0.2,88.1*,-231.1,51.4*,3.8,15.5,15.4,23.9,7.8
Nc1ccc(-c2cc3ccccc3c(=O)o2)cc1,40.6,nt,26.3,-478.0,52.5*,43.9,45.1,77.0*,54.6*,1.3
COc1ccc(-c2[nH]nc3c2C(c2ccsc2)C(C#N)=C(N)O3)cc1 (stereo unspecified),-16.4,5.6,-11.7,19.6,-3.0,nt,nt,nt,nt,nt
Oc1cccc(Nc2ncnc3c2oc2ccccc23)c1,62.5*,-2.9,71.3*,-222.3,70.2*,64.4*,66.2*,92.5*,69.3*,80.1*
O=C(Nc1ccc2c(c1)OCCO2)c1coc2ccccc2c1=O,86.3*,5.1,98.5*,-225.5,98.0*,86.2*,85.0*,92.4*,70.7*,14.5
CCSc1nnc(Cc2cc(=O)[nH]c(=O)[nH]2)n1-c1cc(C)ccc1C,-5.8,-3.3,15.4,16.3,53.1*,-3.8,-1.1,-5.7,-5.1,-3.9
O=C(COC(=O)c1ccc([N+](=O)[O-])s1)Nc1ccccc1,53.1*,-3.5,36.0,33.3,64.3*,81.5*,88.3*,50.0,20.3,-5.6
O=C(N/N=C/c1ccncc1)c1ccccn1,-9.4,2.3,7.0,11.0,14.9,nt,nt,nt,nt,nt
O=C(O/N=C/c1ccc(Br)cc1)c1ccc(F)cc1,26.0,nt,75.7*,-6.1,41.3,-1.8,-10.3,20.7,29.4,0.1
O=C(Nc1ccc2c(c1)OCO2)c1ccc(Cl)s1,61.7*,1.5,73.5*,11.7,76.5*,-1.1,62.9*,88.1*,66.3*,63.6*
CCOC(=O)C(C)Oc1cccc2c(=O)n(CC(=O)NCc3ccco3)ccc12 (stereo unspecified),2.0,-0.9,-2.5,-82.8,4.5,nt,nt,nt,nt,nt
Cc1cc(NC(=O)CSc2ccc(-c3nc4cc(C)c(C)cc4[nH]3)cn2)no1,-0.1,-0.9,50.7*,-300.9,6.3,-4.0,0.4,8.0,5.9,5.0
CCC(CO)Oc1cc(NCc2ccc(C)cc2)c2ncn(C(C)C)c2c1 (stereo unspecified),-6.0,nt,-6.7,24.0,-9.3,nt,nt,nt,nt,nt
CCOC(=O)c1nc(Nc2cc(C)cc(C)c2)c2ccccc2n1,-2.3,3.8,-11.3,-130.4,-0.6,nt,nt,nt,nt,nt
O=C(Nc1sc2c(c1C(=O)O)CCCC2)c1cccc(Cl)c1,91.0*,-4.3,38.5,-17.5,91.9*,96.2*,96.1*,99.4*,87.1*,95.7*
SMILES,SENP8 block-1,HSP90 refold inh,SENP7 block,SENP8 block-2,SENP6 block,SENP8 confirm,SENP6 conf,SENP7 confirm,Casp3 SENP sel,SENP luc ctr
N#CC(CCc1ccccc1[N+](=O)[O-])(CCc1ccccc1[N+](=O)[O-])C(N)=O,nt,nt,nt,7.4,nt,nt,nt,nt,nt,nt
OC(c1ccc(F)cc1)c1nc(-c2cnc3ccccc3c2)cs1 (stereo unspecified),nt,nt,nt,-59.3,nt,nt,nt,nt,nt,nt
COc1ccc(/C=N/Nc2nccnc2Cl)c(OC)c1,91.1*,2.5,97.5*,-160.9,93.0*,96.1*,97.0*,102.7*,98.5*,94.7*
CCc1ccc(C(=O)/C=C2\Sc3ccccc3NC2=O)cc1,32.3,5.5,2.5,15.3,70.0*,69.0*,68.0*,87.8*,61.1*,14.4
O=[N+]([O-])c1ccc(Cl)c(/C=N/N2CCN(Cc3ccccc3)CC2)c1,0.6,4.3,-5.4,1.3,3.1,nt,nt,nt,nt,nt
COc1ccc(NC(=O)c2ccc(S(=O)(=O)N(C)c3ccccc3)cc2)cn1,-2.2,-5.6,3.5,24.1,-6.2,nt,nt,nt,nt,nt
CC1=NN(c2ccc(C(=O)O)cc2)C(=O)/C1=C/c1ccc(-c2ccccc2F)o1,4.0,0.6,17.9,25.6,4.6,nt,nt,nt,nt,nt
Cn1cccc1C(=O)C(=O)Nc1ccccc1,80.0*,3.4,93.9*,24.2,92.2*,89.0*,89.8*,99.8*,95.3*,88.5*
Cc1ccc(C(=O)CC2SC(N)=NC2=O)cc1 (stereo unspecified),2.7,3.4,76.7*,-22.8,2.4,-7.4,-1.5,3.4,1.1,-6.8
Cc1ccc(C(=O)c2c3ccc(N)cc3nn2CCC(N)=O)cc1,26.0,4.0,21.2,-71.8,57.2*,13.6,29.0,-5.0,-0.4,-2.8
CCOC(=O)c1ccc2ncc(-c3ccccc3)nc2c1,nt,-4.0,nt,5.2,nt,nt,nt,nt,nt,nt
CCCC(=O)Nc1nc2ccc(C(=O)OCC)cc2s1,1.3,7.3,-7.5,-3.7,-1.4,nt,nt,nt,nt,nt
COc1ccc(-c2csc(-c3ccccc3)n2)c(OC)c1,84.1*,-0.5,89.1*,-79.0,93.0*,82.3*,91.3*,96.0*,73.9*,26.5
Cc1sc2ncnc(N3CCC(C(=O)NNC(=O)c4ccc(Cl)cc4)CC3)c2c1C,5.9,nt,1.1,-0.8,-8.5,nt,nt,nt,nt,nt
